# Measured values as given in PubChem BioAssay AID1159580 (chemical genetic matrix, 2015).
# Values joined by “and” are separate entries in the source; they are usually repeats but may differ in a detail not shown here. Identical values can stand only once. Hit rate of the full screen: of about 5,500 compounds, about 2,000 (36%) were called active. About 18% were inconclusive and are not listed. The list shows a part of the results. A number with no mark means an inactive call. Cut-off read from the data, not from the text of the source: active = normalized growth mostly below about 0.91 (no sharp cut-off); inconclusive = no clear call, values can overlap the other calls; inactive = mostly above about 0.92.
# Test: chemical genetic growth profiling, strain panel (AID 1159580);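 note: tested at 20 µM; growth read once vehicle control cultures reached saturation at 30 °C; 1 = growth at the plate median or of vehicle wells; lower values mean less growth of the strain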
# Conditions: S. cerevisiae deletion strains, growth OD
smiles,measurement,setting,value
CC1=CC(=O)c2ccccc2C1=O,normalized growth,"locus YAL013W, strain DEP1, hits give low values",0.0548 (active)
same,normalized growth,"locus YAL021C, strain ccr4, hits give low values",1.02
same,normalized growth,"locus YAL026C, strain drs2, hits give low values",0.903 (active)
same,normalized growth,"locus YAL030W, strain snc1, hits give low values",1.02
same,normalized growth,"locus YBL061C, strain skt5, hits give low values",1.03
same,normalized growth,"locus YBR009C, strain hhf1, hits give low values",0.757 (active)
same,normalized growth,"locus YBR021W, strain FUR4, hits give low values",0.0857 (active)
same,normalized growth,"locus YBR023C, strain chs3, hits give low values",0.999
same,normalized growth,"locus YBR171W, strain sec66, hits give low values",1.03
same,normalized growth,"locus YBR229C, strain ROT2, hits give low values",0.076 (active)
same,normalized growth,"locus YBR231C, strain swc5, hits give low values",0.955
same,normalized growth,"locus YBR279W, strain paf1, hits give low values",0.971
same,normalized growth,"locus YCL011C, strain gbp2, hits give low values",0.864 (active)
same,normalized growth,"locus YCL016C, strain dcc1, hits give low values",0.933
same,normalized growth,"locus YCL029C, strain bik1, hits give low values",0.0624 (active)
same,normalized growth,"locus YCL061C, strain MRC1, hits give low values",0.932
same,normalized growth,"locus YCL069W, strain vba3, hits give low values",0.967
same,normalized growth,"locus YCR088W, strain abp1, hits give low values",1.03
same,normalized growth,"locus YDL005C, strain med2, hits give low values",1.03
same,normalized growth,"locus YDL035C, strain GPR1, hits give low values",0.0512 (active)
same,normalized growth,"locus YDL040C, strain nat1, hits give low values",1.03
same,normalized growth,"locus YDL074C, strain BRE1, hits give low values",0.108 (active)
same,normalized growth,"locus YDL101C, strain DUN1, hits give low values",0.0567 (active)
same,normalized growth,"locus YDL134C, strain PPH21, hits give low values",0.046 (active)
same,normalized growth,"locus YDL185W, strain tfp1, hits give low values",0.0717 (active)
same,normalized growth,"locus YDL192W, strain arf1, hits give low values",0.0585 (active)
same,normalized growth,"locus YDR001C, strain nth1, hits give low values",1.04
same,normalized growth,"locus YDR069C, strain doa4, hits give low values",1.03
same,normalized growth,"locus YDR101C, strain arx1, hits give low values",0.0639 (active)
same,normalized growth,"locus YDR137W, strain rgp1, hits give low values",0.916
same,normalized growth,"locus YDR150W, strain NUM1, hits give low values",0.0617 (active)
same,normalized growth,"locus YDR159W, strain sac3, hits give low values",0.983
same,normalized growth,"locus YDR162C, strain NBP2, hits give low values",0.054 (active)
same,normalized growth,"locus YDR195W, strain ref2",1.3 [resistant] (active)
same,normalized growth,"locus YDR297W, strain sur2, hits give low values",0.988
same,normalized growth,"locus YDR318W, strain mcm21, hits give low values",0.0603 (active)
same,normalized growth,"locus YDR334W, strain swr1, hits give low values",1.01
same,normalized growth,"locus YDR335W, strain msn5, hits give low values",1.01
same,normalized growth,"locus YDR388W, hits give low values",0.0538 (active)
same,normalized growth,"locus YDR392W, strain spt3, hits give low values",0.539 (active)
same,normalized growth,"locus YDR502C, strain sam2, hits give low values",0.059 (active)
same,normalized growth,"locus YEL003W, strain gim4, hits give low values",0.938
same,normalized growth,"locus YEL037C, strain rad23, hits give low values",0.994
same,normalized growth,"locus YEL061C, strain CIN8 (second series), hits give low values",1.02
same,normalized growth,"locus YEL061C, strain CIN8, hits give low values",0.0492 (active)
same,normalized growth,"locus YER015W, strain faa2, hits give low values",0.971
same,normalized growth,"locus YER016W, strain bim1, hits give low values",1.02
same,normalized growth,"locus YER110C, hits give low values",0.0711 (active)
same,normalized growth,"locus YER111C, strain swi4, hits give low values",1.02
same,normalized growth,"locus YER155C, strain BEM2 (second series), hits give low values",0.993
same,normalized growth,"locus YER155C, strain BEM2, hits give low values",0.076 (active)
same,normalized growth,"locus YER167W, strain BCK2, hits give low values",0.0494 (active)
same,normalized growth,"locus YFR010W, strain ubp6, hits give low values",0.989
same,normalized growth,"locus YGL078C, strain dbp3, hits give low values",0.294 (active)
same,normalized growth,"locus YGL086W, strain mad1, hits give low values",0.0543 (active)
same,normalized growth,"locus YGL167C, strain pmr1, hits give low values",1.04
same,normalized growth,"locus YGL173C, strain kem1, hits give low values",0.987
same,normalized growth,"locus YGL227W, strain vid30, hits give low values",0.974
same,normalized growth,"locus YGL240W, strain doc1, hits give low values",0.871 (active)
same,normalized growth,"locus YGL248W, strain PDE1, hits give low values",0.0439 (active)
same,normalized growth,"locus YGL253W, strain hxk2, hits give low values",0.887 (active)
same,normalized growth,"locus YGR078C, strain PAC10, hits give low values",0.0487 (active)
same,normalized growth,"locus YGR135W, strain pre9, hits give low values",0.0619 (active)
same,normalized growth,"locus YGR229C, strain SMI1, hits give low values",0.0566 (active)
same,normalized growth,"locus YGR252W, strain gcn5, hits give low values",0.168 (active)
same,normalized growth,"locus YHR013C, strain ard1, hits give low values",1.17 [resistant] (active)
same,normalized growth,"locus YHR027C, strain rpn1, hits give low values",0.997
same,normalized growth,"locus YHR030C, strain SLT2, hits give low values",0.0463 (active) and 0.306 (active)
same,normalized growth,"locus YHR079C, strain IRE1 (second series), hits give low values",0.0572 (active)
same,normalized growth,"locus YHR079C, strain IRE1, hits give low values",0.291 (active)
same,normalized growth,"locus YHR094C, strain hxt1, hits give low values",0.0585 (active)
same,normalized growth,"locus YHR129C, strain ARP1, hits give low values",0.058 (active)
same,normalized growth,"locus YHR142W, strain chs7, hits give low values",0.838 (active)
same,normalized growth,"locus YHR200W, strain rpn10, hits give low values",0.0601 (active)
same,normalized growth,"locus YIL066C, strain RNR3, hits give low values",0.0506 (active)
same,normalized growth,"locus YIL073C, strain SPO22, hits give low values",0.117 (active)
same,normalized growth,"locus YIL125W, strain kgd1, hits give low values",0.419 (active)
same,normalized growth,"locus YIR030C, strain dcg1, hits give low values",0.0593 (active)
same,normalized growth,"locus YJL092W, strain hpr5, hits give low values",1.02
same,normalized growth,"locus YJL095W, strain BCK1 (second series), hits give low values",1.02
same,normalized growth,"locus YJL095W, strain BCK1, hits give low values",0.0528 (active) and 0.292 (active)
same,normalized growth,"locus YJL115W, strain asf1, hits give low values",1.03
same,normalized growth,"locus YJL129C, strain trk1, hits give low values",1.02
same,normalized growth,"locus YJL134W, strain LCB3, hits give low values",0.0458 (active)
same,normalized growth,"locus YJL154C, strain vps35, hits give low values",1.03
same,normalized growth,"locus YJL164C, strain tpk1, hits give low values",0.934
same,normalized growth,"locus YJL166W, strain qcr8, hits give low values",0.639 (active)
same,normalized growth,"locus YJL168C, strain set2, hits give low values",0.0804 (active)
same,normalized growth,"locus YJL187C, strain SWE1 (second series), hits give low values",0.0592 (active)
same,normalized growth,"locus YJR043C, strain POL32, hits give low values",0.0645 (active)
same,normalized growth,"locus YJR066W, strain TOR1, hits give low values",0.368 (active)
